DRD3 agonist = agonists of human D3 dopamine receptor. P35462. D3R DiscoveRx beta-arrestin cells, luminescence, 90 min. max activation, %. 0.58% of 410,000 active. AID 652048; in the data active = max activation above about 30%; also: 0% is about no effect
Target sequence (P35462 whole entry, looked up): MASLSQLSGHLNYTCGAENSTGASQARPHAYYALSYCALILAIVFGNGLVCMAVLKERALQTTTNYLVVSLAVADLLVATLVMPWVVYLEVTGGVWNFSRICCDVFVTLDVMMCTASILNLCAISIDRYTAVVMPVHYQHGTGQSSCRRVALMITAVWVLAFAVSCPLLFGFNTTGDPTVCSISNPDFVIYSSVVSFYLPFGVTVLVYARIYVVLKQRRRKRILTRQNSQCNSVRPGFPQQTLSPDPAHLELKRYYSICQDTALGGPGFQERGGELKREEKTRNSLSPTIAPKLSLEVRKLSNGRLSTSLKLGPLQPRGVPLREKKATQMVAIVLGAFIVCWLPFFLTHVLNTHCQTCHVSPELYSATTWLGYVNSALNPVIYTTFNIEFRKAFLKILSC
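Agonist-mode cell screen: cells plated at 1500/well and incubated overnight at 37 °C, then exposed to library compounds for 90 min at 37 °C. Detection reagent was added for 30–60 min at room temperature, and luminescence was read.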
D3 antag = D3 dopamine receptor (human) antagonism; P35462; D3R cells, DiscoveRx beta-arrestin luminescence, antagonist mode; stronger effect = lower value; max response, negative = inhibition, %; 2.5% of 360,000 active; AID 652054; in the data active = max response below about -50%; inconclusive = no clear call, values can overlap the other calls; also: % is scaled to controls: 0 for no effect and ±100 for the full control effect
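Cells plated overnight at 1500 cells/well, then exposed to library compounds with dopamine controls for 90 minutes at 37 degrees C. DiscoveRx reagent added for 30–60 minutes at room temperature; luminescence read, quantitative HTS format.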
TGFb inhibitor = blocks TGF-b signaling; Potency, µM (highest dose often 46.1 µM), inactives show at the highest dose activity, negative = inhibition, hits mostly inhibitors; AID 588855; HepG2 CAGA-GFP TGF-b/SMAD3 reporter, GFP fluorescence, 18 h; TGF-beta stimulated, 500 pg/mL final; 1.2% of 410,000 active; also: potency is read from the fitted curve at half-maximal effect; % is scaled to controls: 0 for no effect and ±100 for the full control effect; nearly all actives have a fitted effect of over 65% in size
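HEPG2 CAGA-GFP reporter cells (1000/well, DMEM with 1% FBS) received compounds, then recombinant TGF-beta at 500 pg/mL final for 18 hours at 37 degrees C. Per-cell GFP summed per well was normalised to unstimulated and stimulated DMSO controls before curve fitting.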
HepG2 viability = counter-screen for TGF-b inhibitors: cytotoxicity in HepG2 cells; HepG2 CAGA-GFP viability, ATP luminescence, 18 h; Potency, µM (top dose mostly 46.1 µM), without a hit: at the highest dose activity change, negative = cytotoxicity, hits mostly cytotoxic; 0.76% of 410,000 active; also: potency is read from the fitted curve at half-maximal effect
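CellTiter-Glo luminescence gave cytotoxicity after 18 hours at 37 degrees C. The cells were HepG2 CAGA-GFP in 1% FBS DMEM, stimulated with 500 pg/mL TGF-beta after compound addition. %Activity was normalised to no-cell wells (complete cell-killing) and DMSO (no toxicity), and curves were fitted and classified.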
ATXN viability = reduces viability in counter-screen for ATXN expression inhibitors; S2 cells (HEK-293 line with an ATXN2-luciferase reporter) viability, CellTiter-Fluor protease fluorescence, 24 h; Potency, µM (doses to about 56.7 µM), most hits filed as cytotoxic; 0.49% of 400,000 active; AID 651635; also: potency is read from the fitted curve at half-maximal effect; nearly all actives have a fitted effect of over 40% in size
ATXN2 expr inh = reduces ATXN2 reporter expression in HEK-293 cells; HEK-293 ATXN2-luciferase reporter, luminescence, 24 h; Potency, µM (doses to about 57 µM), for inactives: at the top dose activity change, negative = inhibition, usual class: inhibitors; 0.72% of 360,000 active; also: potency is read from the fitted curve at half-maximal effect; % is scaled to controls: 0 for no effect and ±100 for the full control effect; nearly all actives have a fitted effect of over 55% in size
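ATXN2-luciferase reporter cells (luciferase flanked by upstream and downstream ATXN2 gene portions) were treated 24 h at 37 °C with compounds at up to 57 uM. SteadyGlo luminescence gave expression; GF-AFC fluorescence gave viability.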
The depositor's hits bear a star; i = inactive; ? = inconclusive; · = not tested or not shown. Hits are enriched below; roughly 4.7% of the tested compounds scored in any of these assays. Unless noted, calls follow the shape of the dose curve; as a rule, active = well fitted curve in the direction sought with a large enough effect; inconclusive = small, poorly fitted or top-dose-only effect, or another doubt; inactive = no such curve, though single readings can be large; an effect the other way counts as inactive or inconclusive.

SMILES	DRD3 agonist	D3 antag	TGFb inhibitor	HepG2 viability	ATXN viability	ATXN2 expr inh
COc1cccc(NC(=O)C2(C)CCN2CCc2ccccc2)c1 (stereo unspecified)	-7.1	-5.0	0.0%	-8.8%	?	1.5%
COc1cc(/C=C2/C(=O)c3cccc([N+](=O)[O-])c3C2=O)c(Br)cc1O	-5.6	-14.9	?	-32.7%	·	22.4µM*
Fc1cc(F)nc(NCc2ccccc2)n1	36.8*	12.4	5.3%	15.9%	i	7.0%
CCCCc1c(CCC)c(=N)c2ccccc2n1C	0.1	-72.8*	-26.0%	-9.9%	i	-21.1%
C[C@H](NC(=O)c1nc[nH]c1C(=O)N1CCN(C(=O)OC(C)(C)C)CC1)C(=O)OCc1ccccc1	11.9	20.0	?	-0.1%	i	11.4%
O=[N+]([O-])c1ccccc1OCCN1CCOCC1	2.0	-15.3	-4.5%	4.4%	i	-2.5%
Cc1cccc(N2CCN(CCCNC(=O)C3CCCN(c4ncnc5c4nc4n5CCCCC4)C3)CC2C)c1 (stereo unspecified)	-12.1	-28.7	?	-20.8%	17.8µM*	25.1µM*
O=S1(=O)N[C@H](Cc2ccccc2)COc2cccc(N3CCN(Cc4ccccc4F)CC3)c21	-10.4	?	·	·	17.8µM*	?
c1ccc(COc2ncnc3c2ncn3CCCNC2CCN(Cc3ccccc3)CC2)cc1	1.2	0.7	14.1µM*	15.8µM*	·	25.1µM*
CC(=O)Nc1cc(-c2cccc(C(=O)NCCO)c2)cn2c(-c3ccc(F)cc3)cnc12	-1.8	-8.8	-1.7%	-25.8%	i	2.6%
Cc1cccc(N2CCN(S(=O)(=O)c3ccc(-c4cnc(C5CC5)o4)cc3)CC2)c1C	-3.8	·	?	-28.8%	?	-28.0%
CCOc1ccc(OCc2cccc(C(=O)N/N=C/c3cccnc3)c2)cc1	4.0	21.8	11.0%	-37.5%	i	2.12µM*
Cc1cc(C)c2c(=O)n3c(nc2c1)C(Cc1ccc(O)cc1)NC(=O)c1cccnc1-3 (stereo unspecified)	-7.6	0.0	?	-32.5%	?	-20.4%
COC(=O)c1cc(=O)nc2scc(C)n12	-5.3	-17.4	-21.2%	-2.7%	i	-10.6%
COc1ccc(CNC(=O)c2ccc(-c3nc(CSc4ccccc4)c(C)o3)cc2)cc1	-7.3	·	?	10µM*	i	-9.7%
C[S+](C)CC(=O)c1ccc2ccccc2c1	·	·	24.1%	-12.4%	·	·
COC(=O)Cc1ccc(OC2(C)CCN(Cc3csc4ccccc34)C2)cc1 (stereo unspecified)	-24.6	-85.8*	-55.0%	-79.8%	i	-12.1%
Cc1nc2nc(NC(=O)C(C)C)[nH]n2c(=O)c1Cc1ccccc1	-5.2	·	-26.3%	-12.9%	·	·
CC1(C)CCC(c2ccc(Cl)cc2)=C(CN2CCN(c3ccc(C(=O)NS(=O)(=O)c4ccc(N[C@H](CCN5CCOCC5)CSc5ccccc5)c(S(=O)(=O)C(F)(F)F)c4)cc3)CC2)C1	·	·	?	5.62µM*	·	?
Cc1onc(-c2c(F)cccc2Cl)c1C(=O)c1ccccc1O	22.1	4.8	-4.6%	5.62µM*	i	-16.1%
COc1cc(=O)n2c(c1C(=O)N(C)C(C)c1ccco1)CCN(C(=O)c1ccc(C(C)=O)cc1)CC2 (stereo unspecified)	·	·	·	·	i	·
Cc1cc2ccccc2n1CCNC(=O)C(C)C	-12.0	0.0	9.0%	1.9%	i	-22.7%
COc1ccccc1NC(=O)CC(c1ccc(OC(C)C)cc1)c1ccccc1OC (stereo unspecified)	46.8*	43.4	2.0%	5.4%	?	3.5%
CCNS(=O)(=O)c1ccc(CCC(=O)N2CCc3ccccc3C2)cc1	3.6	-71.6*	8.7%	4.9%	·	0.5%
CCc1cccc2c(C(O)c3c[nH]c4ccccc34)c[nH]c12 (stereo unspecified)	·	·	?	-79.9%	·	·
O=C(c1cc(S(=O)(=O)N2CCOCC2)ccc1F)N(CCc1ccccc1)Cc1ccccc1	96.3*	-92.5*	-0.9%	0.2%	i	-31.8%
COc1ccc(NC(=O)NCCCN2CCN(c3cc(C)ccc3C)CC2)cc1	-5.9	-107.8*	?	12.6µM*	?	?

Source: PubChem
